KKLEB cytotox – reduces viability of KKLEB cystic fibrosis airway cells. actives 0.36% (n = 360,000). KKLEB CF airway cells viability, ATPlite luminescence, overnight; stronger effect = lower value; cells stimulated with P. aeruginosa culture filtrate. activity change (cytotoxicity), % at 5 µM. AID 602141;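 active = corrected activity change at or below -50% at 5 µM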
Peg3 prom inh – reduces Peg3 promoter-driven luciferase expression in HeLa | HeLa PEG-Prom luciferase reporter, luminescence, overnight | inhibition, % at 20 µM | AID 588405 | actives 1.7% (n = 360,000);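 active = inhibition of at least 50% at 20 µM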
TWEAK-Fn14 inh – inhibitors of TWEAK-Fn14 interaction signaling; TWEAK-stimulated Fn14 reporter cells, luciferase luminescence, 8 h; inhibition, % at 10 µM; actives 2% (n = 360,000); in the data active = inhibition above about 50%
CF NFkB block – blocks PAF-induced NF-kB reporter in cystic fibrosis cells; KKLEB NF-kB-GFP reporter, GFP fluorescence overnight; actives 0.86% (n = 360,000); inhibition, % at 5 µM;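 active = at least 50% inhibition at 5 µM, scaled per plate between neutral and stimulator controls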;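 also: PAF is a Pseudomonas aeruginosa culture filtrate used as stimulus; plate controls were PAF-stimulated DMSO wells for no effect and unstimulated DMSO wells for full effect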
HIF-2a inh – inhibitors of HIF-2a; actives 0.72% (n = 360,000); inhibition, % at 18.8 µM; 786-0 RCC cells HIF-2a reporter, luciferase luminescence, overnight;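 active = inhibition of the luminescence signal of 40% or more relative to plate controls, in a single-dose primary screen at 18.75 µM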
TROY NFkB inh – TROY signaling inhibition | Q293 LMP1-TROYcd NF-kB luciferase reporter, 4 h | inhibition, % at 10 µM | actives 0.98% (n = 360,000);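 active = compounds whose plate-normalised and pattern-corrected inhibition of the luciferase reporter signal at the single screening dose is 50% or more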
* hit, by the source's call. Rows were chosen to be rich in hits. Some 4% of all compounds tested hit in one or more screens of this group.

For CS(=O)(=O)Nc1ccc2c(c1)OCC(=O)N2Cc1ccccc1 the results were KKLEB cytotox -2, Peg3 prom inh 14, TWEAK-Fn14 inh 2, CF NFkB block -3, HIF-2a inh 16 and TROY NFkB inh 5.
`O=c1cc(/C=C/c2ccccc2)oc2c1ccc1ccccc12` gave KKLEB cytotox 2, Peg3 prom inh -3, TWEAK-Fn14 inh 64*, CF NFkB block -18, HIF-2a inh -28 and TROY NFkB inh 20.
`O=C(Nc1ccc2c(c1)OCCO2)c1ccc(Br)c(S(=O)(=O)N2CCOCC2)c1` gave KKLEB cytotox 0, Peg3 prom inh -12, TWEAK-Fn14 inh 82*, CF NFkB block 0, HIF-2a inh 3 and TROY NFkB inh 61*.
Screening CCOC(=O)c1cc(-c2ccccc2)sc1NC(=O)COC(=O)c1cccc(S(N)(=O)=O)c1 returned KKLEB cytotox -28, Peg3 prom inh 87*, TWEAK-Fn14 inh -21, CF NFkB block 18, HIF-2a inh -2 and TROY NFkB inh 1.
O=C(c1ccccc1Sc1ccccc1[N+](=O)[O-])N1CCCCC1 was read as KKLEB cytotox 0, Peg3 prom inh 16, TWEAK-Fn14 inh 2, CF NFkB block 6, HIF-2a inh 20 and TROY NFkB inh 3.
CCOCCCNS(=O)(=O)c1ccc(NC(=O)C2CC(=O)N(c3ccc(C)cc3)C2)cc1 (stereo not given) was read as KKLEB cytotox 16, Peg3 prom inh 2, TWEAK-Fn14 inh 0, CF NFkB block 0, HIF-2a inh 13 and TROY NFkB inh -20.
For CCCCNC(=O)Cn1cnc2sc(C)c(S(=O)(=O)N3CCN(c4ccccc4OC)CC3)c2c1=O the results were KKLEB cytotox 4, Peg3 prom inh 5, TWEAK-Fn14 inh 20, CF NFkB block -21, HIF-2a inh 6 and TROY NFkB inh -8.
For COCc1[nH]nc2c1C(c1ccc(OC)c(OC)c1)C(C#N)=C(N)O2 (stereo not given) the results were KKLEB cytotox 2, Peg3 prom inh -1, TWEAK-Fn14 inh 13, CF NFkB block 3, HIF-2a inh 11 and TROY NFkB inh 4.
Screening COc1ccc(C2CC3(O)CC(C#N)(C(=O)N3)C2(C#N)C#N)cc1 (stereo not given) returned KKLEB cytotox 3, Peg3 prom inh 10, TWEAK-Fn14 inh 91*, CF NFkB block 8, HIF-2a inh 16 and TROY NFkB inh 82*.
`O=C1c2ccccc2C(=O)C1c1ccnc2ccccc12` gave KKLEB cytotox -70*, Peg3 prom inh 83*, TWEAK-Fn14 inh 100*, CF NFkB block -134, HIF-2a inh 24 and TROY NFkB inh 42.
Screening COc1ccc(/C=C/c2noc(-c3ccccc3O)n2)cc1 returned KKLEB cytotox -6, Peg3 prom inh -177, TWEAK-Fn14 inh 56*, CF NFkB block -4, HIF-2a inh -133 and TROY NFkB inh 38.
Screening CC(=O)c1ccc(OCCCC(=O)Nc2ccc(C)c(S(=O)(=O)N3CCCCC3)c2)cc1 returned KKLEB cytotox 13, Peg3 prom inh 11, TWEAK-Fn14 inh 51*, CF NFkB block 0, HIF-2a inh 11 and TROY NFkB inh 36.
Screening Cc1ccccc1Nc1nnc(SCC2CCCCO2)s1 (stereo not given) returned KKLEB cytotox -31, Peg3 prom inh -220, TWEAK-Fn14 inh 33, CF NFkB block 8, HIF-2a inh -165 and TROY NFkB inh -20.
O=C(NCc1ccco1)C1CCN(C(=O)c2cc3sccc3n2Cc2ccc(Cl)cc2)CC1 was read as KKLEB cytotox -7, Peg3 prom inh 25, TWEAK-Fn14 inh 50*, CF NFkB block 17, HIF-2a inh 13 and TROY NFkB inh 45.
`CCOC(=O)c1cnc2ccc(C)cc2c1Nc1ccc(N2CCOCC2)cc1` gave KKLEB cytotox -6, Peg3 prom inh 79*, TWEAK-Fn14 inh 56*, CF NFkB block -2, HIF-2a inh 8 and TROY NFkB inh 25.
For O=[N+]([O-])c1ccc(Sc2cccc3cccnc23)cc1 the results were KKLEB cytotox -12, Peg3 prom inh -104, TWEAK-Fn14 inh -26, CF NFkB block -6, HIF-2a inh -184 and TROY NFkB inh -30.
Cc1sc2nc3ccc(NCc4ccco4)nn3c(=O)c2c1C was read as KKLEB cytotox -7, Peg3 prom inh -17, TWEAK-Fn14 inh 91*, CF NFkB block 28, HIF-2a inh -25 and TROY NFkB inh 3.
Screening CCOc1ccc(NC(=O)COc2ccc(C(=O)NCc3cccc(OC)c3)cc2OC)cc1 returned KKLEB cytotox 5, Peg3 prom inh 10, TWEAK-Fn14 inh -5, CF NFkB block -20, HIF-2a inh 2 and TROY NFkB inh 9.
`COc1ccc(Cl)cc1C(=O)OCC(=O)Nc1cccnc1Cl` gave KKLEB cytotox 13, Peg3 prom inh 3, TWEAK-Fn14 inh -37, CF NFkB block -20, HIF-2a inh -11 and TROY NFkB inh -22.
O=C(CCS(=O)(=O)c1ccc(Cl)cc1)N1CCCc2ccccc21 was read as KKLEB cytotox -15, Peg3 prom inh -32, TWEAK-Fn14 inh 53*, CF NFkB block 4, HIF-2a inh -57 and TROY NFkB inh 65*.
`CS(=O)(=O)N(C(=O)NC(=O)NC12CC3CC(CC(C3)C1)C2)C1CCCCC1` gave KKLEB cytotox 6, Peg3 prom inh 10, TWEAK-Fn14 inh -23, CF NFkB block -14, HIF-2a inh 10 and TROY NFkB inh -7.
Screening CC(=O)c1c(C)[nH]c(C(=O)OCC(=O)Nc2cccc(S(=O)(=O)N(C)C)c2)c1C returned KKLEB cytotox 4, Peg3 prom inh 6, TWEAK-Fn14 inh 21, CF NFkB block 6, HIF-2a inh -2 and TROY NFkB inh 2.
`CCc1ccc(-c2nc(-c3ccncc3)no2)cc1` gave KKLEB cytotox -15, Peg3 prom inh -160, TWEAK-Fn14 inh 76*, CF NFkB block -4, HIF-2a inh -35 and TROY NFkB inh 34.
Screening CCN1/C(=C/C=C/C=C/C=C/c2sc3ccccc3[n+]2CC)Sc2ccccc21 returned KKLEB cytotox -6, Peg3 prom inh 43, TWEAK-Fn14 inh -1, CF NFkB block 5, HIF-2a inh 13 and TROY NFkB inh -1.
Screening COc1cc(OC)cc(C(=O)Oc2ccc(/C=N/Nc3nc4ccccc4s3)cc2OC)c1 returned KKLEB cytotox -5, Peg3 prom inh -265, TWEAK-Fn14 inh -27, CF NFkB block -8, HIF-2a inh -198 and TROY NFkB inh -58.
For CCOC(=O)c1cccc2c1-c1ccccc1/C2=N/O the results were KKLEB cytotox -31, Peg3 prom inh 8, TWEAK-Fn14 inh 86*, CF NFkB block 86*, HIF-2a inh 20 and TROY NFkB inh 50*.
